Measured values from the supplement of paper PMC10338343.
± gives the standard deviation. The full ranking holds about 8,200 sequences; the median of “pre-steady-state target cleavage rate” is about 0.024, and the highest 2% start at about 1.3. The sample as a whole holds a higher share of the highest values than the screen did.

Tested on: MIWI (PIWIL1) piRISC loaded with L1MC piRNA (30 nt)
Experiment: pre-steady-state target cleavage rate (min^-1); MIWI and MILI are mouse PIWI proteins and EfPiwi is from a freshwater sponge; tags in brackets are library labels; higher = faster piRNA-guided slicing of the target
Conditions: guide: L1MC piRNA 5'p-UAACUAAAUACUAUGCAAGCUGUAGGUCCU
In short: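 The pre-steady-state cleavage rate came from a burst-and-steady-state fit to pooled data from three Cleave-'n-Seq trials, in which uncleaved targets were sequenced and normalised to depth and to weakly complementary targets. Each reaction held 0.1 nM transcribed, DNA-blocked target RNA library and 1 nM active affinity-purified piRISC carrying one synthetic guide, with or without 500 nM GTSF1 partner protein, in HEPES–potassium acetate buffer at 33 °C for 0–8 or 0–960 min. k3 was capped at 0.0001 min^-1.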

[1] = auxiliary factor: 500 nM mouse GTSF1
[2] = auxiliary factor: none (no GTSF1)

Sequence	pre-steady-state target cleavage rate [1]	pre-steady-state target cleavage rate [2]
UCCUGCUACAACUUGCAUAGUAUUUAGUUA	0.679 ± 0.044	0.0522 ± 0.0072
UCCACCUACAGGUUGCAAAGUAUUUAGUUA	1 ± 0.04	0.0166 ± 0.0038
UCGUCCAACAGCUUGCAUAGUAUUUAGUUA	1.4 ± 0.044	0.0771 ± 0.014
UCCACCUACAGCUUGCAUAGUAUAAUCAAA	0.327 ± 0.056	–
UGGACCUACAGGAUGCAUAGUAUUUACAAA	0.216 ± 0.039	–
UGGACCUACAGCUUGCAUAGUAUUUAGUUUA	1.56 ± 0.086	0.075 ± 0.014
UCCACCUAUCAGCUUGCAUAGUAUUUAGUUA	1.01 ± 0.037	0.0531 ± 0.011
UCCUCCUACUGCUUGCAUAGUAUAUAGUUA	0.472 ± 0.026	0.0228 ± 0.0045
UCCAGCUACAGCUUGCAUAGUUUUUAGUUA	0.253 ± 0.026	0.0203 ± 0.0032
UGGACCUUCAGGUUGCAUAGUAUUUAGUUA	1.14 ± 0.099	0.0476 ± 0.01
UCCACCUACAGCUUGCAUAAUAUUUAGUUA	0.552 ± 0.049	0.0203 ± 0.0032
UCCUGCUACAGCUUGCAUAGUAUUUAGUA	0.422 ± 0.071	0.00464 ± 0.0019
UCCACCUAGAGCUAGCAUAGUAUUUAGUUA	0.339 ± 0.042	0.0098 ± 0.0019
UCCUGGAACAGGUUGCAUAGUUUUUAGUUA	0.167 ± 0.016	0.0162 ± 0.0044
UCCUGCUACAGCUUGCAUAGUUAUUUAGUUA	0.073 ± 0.013	0.00386 ± 0.0025
UCCUGCUUGUGCUUGCAUAGUAUUUAGUAA	0.133 ± 0.019	0.0144 ± 0.0036
AGGACCUAGUGCUUGCAUAGUAUUUAGUAA	0.457 ± 0.051	0.0314 ± 0.0063
UGGAGCAACAGCUUGCAUAGUAUUUAGUUA	1.39 ± 0.044	0.0851 ± 0.016
UCCUGCAUGAGCUUGCAUAGUAUUUAGUUA	0.92 ± 0.051	0.0506 ± 0.01
AGGACCUAAGCUUGCAUAGUAUUUAGUUA	1.05 ± 0.071	0.0685 ± 0.013
AGGAGCUACACCUUGCAUAGUAUUUAGUUA	1.36 ± 0.044	0.0609 ± 0.012
UCCUGGAACAGCUUGCUUAGUAUUUAGUUA	1.14 ± 0.053	0.0404 ± 0.0098

Sequence	pre-steady-state target cleavage rate [1]	pre-steady-state target cleavage rate [2]
UGGACCAACAGCUUGCAUACUAUUUAGUUA	0.419 ± 0.017	0.0377 ± 0.0075
UCCACCUACAGACUUGCAUAGUAUUUAGUUA	0.606 ± 0.06	0.0272 ± 0.0043
UCGACCUACAUGCUUGCAUAGUAUUUAGUUA	0.913 ± 0.037	0.0554 ± 0.012
AGGACCUACAGCUUGCAUAGUUAAUUCAAA	0.786 ± 0.23	–
UCCUCCUACAGCUUGCAUAGCUAUUUAGUUA	0.0221 ± 0.01	–
UCCUCCUACAGCUUGGAUAGUAUUUAGUAA	0.707 ± 0.045	0.0186 ± 0.0033
UCGACCUACAGCUUGCAAAGUAUUUAGUAA	0.99 ± 0.053	0.0245 ± 0.0048
UCCUGGAUCAGCUCUGCAUAGUAUUUAGUUA	0.985 ± 0.054	0.0138 ± 0.0041
AGGACCUCACAGCUUGCAUAGUAUUUAGUUA	1.28 ± 0.064	0.102 ± 0.017
UCCUGGAUCAGCUUGCAUAGUAUUUAGUUUA	1.64 ± 0.071	0.0415 ± 0.011
UGGACCUACAGCUUGCAUAGUUUUUACUUA	0.0927 ± 0.013	0.0125 ± 0.0027
UGGACCUACAGCUUGCAUAGCAUUUAGUUA	0.379 ± 0.025	0.0275 ± 0.0061
UGGACCAACAGCUUCCAUAGUAUUUAGUUA	0.0364 ± 0.0068	0.00383 ± 0.0016
UCCACCUACAGCUUGCAUAGUUUUUUCAAA	0.144 ± 0.028	–
AGGACCUACAGCUUGGAUAGUAUUAAGUUA	0.722 ± 0.072	0.0226 ± 0.004
UCCUGCUACAGCUUGCUUAGUAUUAAGUUA	0.403 ± 0.038	0.00887 ± 0.0026
UCCUGGAUCUGCAUGCAUAGUAUUUAGUUA	0.204 ± 0.024	0.00439 ± 0.002
UCCUGGAACAGCUUGCUUAGUAAUUAGUUA	0.485 ± 0.041	0.0141 ± 0.0051
UCCACCGUACAGCUUGCAUAGUAUUUAGUUA	1.18 ± 0.054	0.0628 ± 0.012
UCCUGGUUCAGCUUGCAUAGUAUUUAGUAA	0.528 ± 0.055	0.0354 ± 0.008
UCCUCCUACAGCUUGCAUAGUAUCUUAGUUA	0.96 ± 0.045	0.016 ± 0.0044
UCCGCCUACAGCUUGCAUAGUAUUUAGUUA	1.23 ± 0.05	0.0714 ± 0.011

Sequence	pre-steady-state target cleavage rate [1]	pre-steady-state target cleavage rate [2]
AGCACCUACACCUUGCAUAGUAUUUAGUUA	0.739 ± 0.074	0.0408 ± 0.0062
AGGACCUACAGCUUGGUUAGUAUUUACAAA	0.0786 ± 0.021	–
UGGGACCUACAGCUUGCAUAGUAUUUAGUUA	1.11 ± 0.1	0.134 ± 0.033
UCCUGGAUGUCGAUGCAUAGUAUUUAGUGA	0.0103 ± 0.0037	–
AGGACCUACAGGAAGCAUAGUAUUUACAAA	0.32 ± 0.064	–
UCCUGGAUGAGCUUGCAUAGUAUUUAGUGA	0.703 ± 0.047	0.0519 ± 0.0094
UCCUCCUACAGCUUGCAUGUAUUUAGUUA	0.428 ± 0.051	0.00445 ± 0.0018
AGGACCUACAGCUUGGCAUAGUAUUUAGUUA	1.17 ± 0.17	0.0407 ± 0.0099
UGGACCUACAGCAUGGAUAGUAUUUAGUUA	1.47 ± 0.1	0.0301 ± 0.0054
UCCUGGAACAGCUUGGAUAGUAAUUAGUUA	0.565 ± 0.055	0.0197 ± 0.0059
UCCUGCUACAGCUUGCAUAGUAUUUAGUUUA	1.17 ± 0.077	0.0574 ± 0.012
AGGACCUACAGCUUGAAUAGUAUUUAGUUA	1.44 ± 0.059	0.0532 ± 0.01
AGGAACCUACAGCUUGCAUAGUAUUUAGUUA	1.23 ± 0.059	0.0809 ± 0.014
UCCUCCUACAGCUUGCAUAGUAUUUUAGUUA	1.04 ± 0.044	0.0227 ± 0.0055
UCCUCCUACAGCUUGUCAUAGUAUUUAGUUA	0.44 ± 0.046	–
UGGACCUACAGCUUGGAUAGUAUUUAGUUA	1.65 ± 0.068	0.0735 ± 0.013
UCCUGCACAGCUUGCAUAGUAUUUAGUUA	1.34 ± 0.073	0.0804 ± 0.018
UCCACGUACAGCUAGCAUAGUAUUUAGUUA	0.815 ± 0.028	0.0177 ± 0.0033
UCCACCUACAGCUUCGAUAGUAUUUAGAAA	0.0807 ± 0.021	–
AGGACCUACCGCUUGCAUAGUAUUUAGUUA	1.43 ± 0.082	0.0866 ± 0.017
